Data: the supplement of paper PMC12632987
Whole data set: some 4,500 sequences, median “median log2 fold change of GCK-ALFA target abundance (FLAG IP / Myc IP barcode read proportion)” near 0.078, cut for the lowest 2% near -0.6. Many of the other results were omitted from the sample, so the lowest values are more common in it than they were.

B1: GBRAP_160_4497 (protein)
chain: SERKERAKERARELVEEAAEAIREEEGEGKEQIARAYAGDIALELLELGVVSEEQEEEVLRLAEEGFRRMVEASEKGEEELERAAEELKRRLEELIEEFA
B2: GBRAP_160_4123 (protein)
chain: KEKKRKTLLDSAKDVEETLKIIEDLSPEEAGTLAIVTLGQILLDNDELDDEFPEIEKLADEAIEKLRETAKTDPEKLKELSKELLEEIRELLLKKAEELK
B3: GBRAP_52_5921 (protein)
chain: SDEEARALAEAILEAALAGREDELRALIKRLVEEKSLEEIKRVIEELARLTAELGPEHYDLFADIMDLLLDAAEEAGRDVEEVDYAIAEAAGLLYDAEQA
B4: GBRAP_160_4321 (protein)
chain: SALMEELKKEIEEIAEEAKELIEGESPEQRRTIVKVALGEILLLAIENPEISDELEDKIAEIADAAEAELDANPDLSEEEVKELLEKAVKEILELIEKEE
B5: GBRAP_160_3995 (protein)
chain: SEKKKKLLEKIKEILEETYELMKGESPEERLAIARVAAGDILLELFESELVSDETEEKIDEVLDEFVATVEANPDMSDEELKELLEETLEKIEKIIEENS
B6: GBRAP_160_4762 (protein)
chain: KEELKKLKEEIEEIFKEHIELLKEVPKEKAVTVVEGAMGEVLMLAFSSEAVSDELEEKIGEIMDEAVERAKENKDAPVEVHIKILEEAREKILELIEEEI
B7: GBRAP_52_6056 (protein)
chain: MEARIEALARAIAAAIAAGDLDAALALLREAIATLTPEEIRRTLQLAARLVAGLGEEAHERFVELLDEAHELMIEAGISEEEADIIVGDAEAALARAVAA
B8: GBRAP_117_2594 (protein)
chain: SATLEEVRKRVEELVERIRKALEEMKTLSEEERKRLREELLEEATKEVKEMLKLTDAETVEEFFAEALADLSPEERVEAYIIFEEALADAEDELKEEEEA
B9: GBRAP_128_3594 (protein)
chain: SVEEVRAYVREALAAMKEADAETRREIADALMERLLTLSDEEQRAAFETIEELLPELSAEDLDILADALREHRPRFSPEGANLAADVEVEALNEREELEE
B10: GBRAP_80_6786 (protein)
chain: MEEEIEKLIEEIEKKNPEVAKIIKEIVELLKEIGVPLEIIKEIVEVFLDALSLPKETQLKIAKEVLEEAKELSEYKDEFSPEDIGRMVLAEALTLVELAK
B11: GBRAP_83_6928 (protein)
chain: KEKIVVAANDDNIDEAFEAAIDLQKNEGYEVDVEVIITKEGFPKLKKAFEKMAKAGWNGTLDILAVGATKEEVEKLKAELEAIAKKYGVNVKINVTQVEP
B12: GBRAP_160_4685 (protein)
chain: SEKVEEAEEFLEEEFAEVVELFDEVTREELAAFVRVAFGEIILELEELGLLTDEVAEVIDEEEERIVDAILNDPNITKEEFAALLEEAAEEIVEELEEEA
B13: GBRAP_184_5239 (protein)
chain: MVLERTIKAENEEELREKMKEVMEEAEKKGAKVRLLIEVEKLTREKAETLAEMIKEMAAKGLLELVGVVSSEPISEEIVDLLVEAADEAGVKLVIAEPEI
B14: GBRAP_52_6331 (protein)
chain: SHEEVEKMAEELYKAIVAGKEEEAKKLAEEMVETLSSEEILEAARIVAERVAKEGDEVKVRAAEVFEYLAELVEEKRGDERTAAEILGIYATTLYAAEQA
B15: GBRAP_11_2762 (protein)
chain: MKEKYERLAELAERAAELVDRLLAEGVDDAELLAELERLLRELREETKKIGDKALEKDVEIAEELFRALQADPANAEAYARELRAQLRVLAGQYLLLAEE
B16: GBRAP_35_5533 (protein)
chain: NSDEEIAEMLLNTMEALVDALPDVSPEQQLALARHLIRLAEDFLELKTKSAELIKRLIEVLERAIELIKKSSLPPEQQEELIRELEELRERAKELLKEVE
B17: GBRAP_128_3242 (protein)
chain: SQEELLEEAKKLIEEIVKADVETAKKLTEKLIELLKKLNDEAREEVAEYLEKELEKLSAEKLEAVADTLRENRPKLDPYTAALVAGVEIDALELALEKEE
B18: GBRAP_128_3244 (protein)
chain: SQEELLEEAKKLVDEIVEADVEEAKELTKKLIELMKKLNKESREEVADYLIEKLKELSAEKLEAVADTLRENRPKLDDYTAALVAGVEIEALELALEQEE
B19: GBRAP_184_5275 (protein)
chain: KVIHVDIVAETGEEAIKEVKKAAEKAKKEGAKLKINILLENSSVEETIKLFELLKKLKEEGIIEDAVVGIENEKTEEEIDTLLKAADEAGVKLVLAISDE
B20: GBRAP_80_6828 (protein)
chain: AEKELEAVIKELAEVDPEIAKLVEEAIEIAKELGVPLEVLLRFAKAILELAKVDKEKALELVKELLEELKKAKEEGNRDEAIALLYDAESEALLAVEELE
B21: GBRAP_52_6260 (protein)
chain: MRERLRALVEEILELVKAGRLEEARALATELAETFNEEELEIFIEEAAELARRSSKEEVEDLIRMAELVAEALEEAGRPEELVSLFEARVYGAIYETEKR
B22: GBRAP_160_4430 (protein)
chain: AEKLEKAKKEIDALFAEALEMMKGQTAEQRIVVLRVTEGEVKLELEELGLLTDEVDAVIDATFAAIIAHVAAHPDITDAELAALLDAAAATIKAELDKAA
B23: GBRAP_83_6937 (protein)
chain: KEKITVVANDDNIEKSFEIAEDLHKEEGYEVDIDVIITKESIEKLLKEVEKLFKKGVNADLHISLLGVTEEEAEELKKKLEEMAKKYGVNANITVEAIEL
B24: GBRAP_125_3134 (protein)
chain: GMAEDLEDLAIVARALGFSDDDVAEAVAIAAKHGFKGTLYAIMAALGYDEVADLVEKITEEEAIEVIREVAAEIRADPSLTPEEVVELIKKRLEEVIAKK
B25: GBRAP_125_3132 (protein)
chain: HMEEILENLAIVAKALGLSDDDVEEAVKIAEKHGVKGTMYAILAALGYDEVADLVEKITEEEAIEVVKEVAEKIKKDPSLTPEEVVELIKKLLKEKIAAK
B26: GBRAP_125_3133 (protein)
chain: MTEEILEDLAIVARALGFSDDDVEEAVEIARKHGVKGTLYAIMLALGYEEVADLVEKITEEEAIEVLREVAARIREDPSLTPEEVVALIKELLKEKIAKK
B27: GBRAP_52_5954 (protein)
chain: AAARIQAQVDRLAALVRAGDLDAARALARELAETLDEEELRAFAAAVAAAVAAAPADELDAAFRLAEIVADELEREGRDEELAGDLLAAAAAALYAKEQA
B28: GBRAP_52_5929 (protein)
chain: MREEARELAERVLEAAEAGDEERLRELLREIVEELDDEEIELVIDELAELTIERGPEYYDLFADIMDLLEDEVEKAGRDVERVQYAIARAAGRMYDALQA
B29: GBRAP_137_3627 (protein)
chain: ATVTIELRRYEDVVEITITLDDPEKAEAAAELVEDVAHEEGALAVSIELEEDGTLVVEVWVPRDKAEALLARLVERLTTELGATVVIRDLDTGEVRVVTP

The binders below were run against GABARAP, O95166 (assay: median log2 fold change of GCK-ALFA target abundance (FLAG IP / Myc IP barcode read proportion) (log2 ratio); each designed protein is fused to an ALFA-tag nanobody in HEK293 cells to bring the named protein to FLAG-tagged glucokinase (GCK); Myc marks an untargeted standard; higher = target protein stabilised (more abundant)). Details: target protein: 3xFLAG-MCP-GCK-ALFA reporter; HEK293 landing pad (RPLP).
Chain of GABARAP, O95166 (O95166 whole entry, the tested form may be a part): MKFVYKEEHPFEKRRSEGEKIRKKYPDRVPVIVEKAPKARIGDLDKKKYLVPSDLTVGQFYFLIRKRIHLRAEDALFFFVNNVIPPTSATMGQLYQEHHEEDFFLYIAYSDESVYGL
Method in brief: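 HEK293 landing-pad cells received a recombined binder library fused to the ALFA nanobody and were induced with 2 μg mL^−1 doxycycline, then transfected with a plasmid encoding a FLAG-tagged target and a Myc-tagged standard. Lysates were collected after 48 h for anti-FLAG and anti-Myc immunoprecipitation, and the circular RNA barcodes were reverse transcribed, amplified and sequenced. Target abundance for each binder is the median log2 ratio of FLAG to Myc barcode read proportions. Barcodes had to reach a proportion of at least 10^−7 in both replicates, each binder needed at least 3 barcodes per replicate, a pseudocount of 10^−6 was applied, and the two replicates were pooled.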
B1 was tested, and the “median log2 fold change” value was 0.292.
With B2 the “median log2 fold change” value was 0.128.
In the case of B3, the “median log2 fold change” value is reported as -0.394.
With B4 the “median log2 fold change” value was -0.0253.
In the case of B5, the “median log2 fold change” value is reported as -0.00842.
With B6 the “median log2 fold change” value was 0.0708.
In the case of B7, the “median log2 fold change” value is reported as -0.851.
With B8 the “median log2 fold change” value was 0.152.
For B9, the “median log2 fold change” value was -0.0656.
With B10 the “median log2 fold change” value was -0.00858.
For B11, the “median log2 fold change” value was 0.0213.
For B12, the “median log2 fold change” value was -0.679.
For B13, the “median log2 fold change” value was 0.163.
B14 was tested, and the “median log2 fold change” value was 0.372.
With B15 the “median log2 fold change” value was 0.183.
With B16 the “median log2 fold change” value was -0.115.
In the case of B17, the “median log2 fold change” value is reported as -0.0414.
In the case of B18, the “median log2 fold change” value is reported as -0.658.
B19 was tested, and the “median log2 fold change” value was -0.234.
B20 was tested, and the “median log2 fold change” value was 0.0224.
In the case of B21, the “median log2 fold change” value is reported as -0.0461.
With B22 the “median log2 fold change” value was 0.0561.
B23 was tested, and the “median log2 fold change” value was 0.224.
In the case of B24, the “median log2 fold change” value is reported as -0.575.
For B25, the “median log2 fold change” value was -0.0148.
In the case of B26, the “median log2 fold change” value is reported as -0.744.
With B27 the “median log2 fold change” value was -0.0538.
B28 was tested, and the “median log2 fold change” value was -0.453.
B29 was tested, and the “median log2 fold change” value was -0.0361.
